The values that follow come from PubChem BioAssay (NCI).

The structures appear in SMILES notation. This is part of a sample that, as a whole, favours compounds with a hit. Of some 83,000 tested, about 20% had one in any assay.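 Cells were grown in 96-well plates and exposed to the test compound at a single concentration for 48 hours; results are reported as percent growth, with values below 10 considered active.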 Activity calls are given as the source filed them.

The test system of this assay is HL-60(TB) leukemia. As to the kind of experiment: NCI-60 one-dose screen, 48 h (100 = growth as untreated, 0 = no growth, -100 = all killed). The settings on record: 10 µM unless noted.
As to `Oc1[nH]c2ccccc2c1/C=c1/ccc2c(c1)N=C(c1cc(F)cc(F)c1)N=2`, the growth was 54.2% (inactive).
For the compound `Cc1c(C(=O)Nc2nc(-c3ccccc3)cs2)nnn1-c1ccccc1Br`, the growth is 36.9% [50 µM] (inactive).
For the compound `COC(=O)C1(C(=O)OC)C2C(=O)C3C(C21)C3(C(=O)OC(C)(C)C)C(=O)OC(C)(C)C` (centres undefined), the growth was 96.6% (inactive).
Turning to `C[C@H]1[C@H](OC(=O)CCC(=O)O)O[C@@H]2O[C@]3(C)CC[C@H]4[C@H](C)CC[C@@H]1[C@@]24OO3`, the growth was -30.5% (active).
Turning to `COc1ccc(CNc2ccc3nc(NC(=O)CN4CCCCCC4)sc3c2)cc1`, the growth was 47.4% (inactive).
Regarding `CCCCN(CCCC)CCCn1c(-c2ccccc2)ccc1-c1ccccc1`, the growth was 61.6% (inactive).
As for `CC(=O)OC(C)c1cccc(C#N)c1` (centres undefined), the growth is 105% (inactive).
Consider `COC(=O)c1c2c(c(C)[n+]([O-])c1C)C(=O)C(NCc1ccc(F)cc1)=CC2=O`, for which the growth was -51.5% (active).
The result for `Cc1ccc(C)c2c1CCC2=O` reads 134% (inactive).
On to `O=C1/C(=C/c2ccccc2)CN(C(=O)c2cccnc2)C/C1=C\c1ccccc1`, for which the growth was -8.8% (active).
For `O=C(Nc1ccncc1)C(=O)c1cn(S(=O)(=O)c2cccc(Cl)c2)c2ccccc12`, the growth is 41.8% (inactive).
The figure for `COC(=O)[C@H]1CCCN1C(=O)[C@H]1CCCN1C(=O)[C@H](Cc1c[nH]c2ccccc12)NC(=S)Nc1cc(C(F)(F)F)cc(C(F)(F)F)c1` is 53.4% (inactive); for `C(=N\Nc1ncnc2sc3c(c12)CCNC3)/c1cccc2ccccc12` it is 99.1% (inactive); for `COc1ccc2c(c1)[nH]c(=O)c1c3cc(OC)ccc3cn21` it is -8.1% (active).
As for `C=C1C(=O)O[C@H]2[C@H]1CC/C(CNS(=O)(=O)c1ccc3ccccc3c1)=C\CC[C@@]1(C)O[C@@H]21`, the growth is -48.4% (active).
Take `C=C1C(=O)O[C@H]2[C@H]1CC/C(COC(=O)c1cc3cc(Cl)ccc3[nH]1)=C\CC[C@@]1(C)O[C@@H]21`: the growth is -46% (active).
The figure for `COc1ccc(Cl)cc1NC(=O)c1cc2c([nH]1)-c1nc(NC(=O)C(C)C)sc1CC2` is 90.9% (inactive); for `O=C(Nc1ncc(Cc2cccc(C(F)(F)F)c2)s1)c1ccc2c(c1)OCCO2` it is -46.6% (active).
Regarding `Nc1ccc(C2=NN(c3ccccc3)C(c3ccc(Cl)cc3)C2)cc1` (centres undefined), the growth was 59.6% (inactive).
The figure for `CCCCCCNC(=O)Oc1ccc(/C(=C(\C)c2ccccc2)c2ccc(OCCN3CCCCC3)cc2)cc1` is 31.1% (inactive); for `CCC(C)C(N)C(=O)NC(CC(C)C)C(=O)N1CCCC1C(=O)NC(Cc1c[nH]c2ccccc12)C(=O)NC(CCCCN)C(=O)NC(Cc1c[nH]c2ccccc12)C(=O)N1CCCC1C(=O)NC(Cc1c[nH]c2ccccc12)C(=O)NC(Cc1c[nH]c2ccccc12)C(=O)N1CCCC1C(=O)NC(Cc1c[nH]c2ccccc12)C(=O)NC(CCCNC(=N)N)C(=O)NC(CCCNC(=N)N)C(N)=O` (centres undefined) it is -2.6% (active); for `CCCC/C=N/NC(=S)NCc1ccccc1` it is 105% (inactive).
Consider `COc1ccc(/C=N/C2=C(C#N)C(c3ccc(N(C)C)cc3)c3ccc4ccccc4c3O2)cc1` (centres undefined), for which the growth was 19.6% (inactive).
Turning to `COc1cccc(-c2nc3occn3c2-c2ccnc(NCCNS(=O)(=O)c3cccc4ccccc34)n2)c1`, the growth was 121% (inactive).
The result for `COc1cc(C(=O)/C=C/c2sc(Cl)nc2Cl)cc(OC)c1OC` reads 23.4% (inactive); that for `Cc1c(C(N)=O)sc2nc(SCC(=O)Nc3ccc(Cl)cc3)n(-c3ccccc3)c(=O)c12`, 171% (inactive).
For `COC(=O)CCC1=C(C)C(C)=N/C1=C\c1[nH]c(-c2ccc[nH]2)cc1OC`, the growth was -21.8% (active).
The figure for `CN(C)CCCNc1nc(-c2cccc(C(Cl)(Cl)Cl)c2)nc(C(Cl)(Cl)Cl)n1` is 105% (inactive); for `COc1ccc2nc(Cl)c(/C=C3\CC(c4ccccc4)=NN(c4ccccc4)C3=O)cc2c1` it is 99% (inactive); for `CCN(CC)CCOc1cccc2c1C(=O)c1ccccc1C2=O` it is 93.3% (inactive).
For the compound `Cc1cc(N2CCOCC2)nc(N(CCCNc2ccnc3cc(Cl)ccc23)Cc2ccc3c(c2)OCO3)n1`, the growth is -60.9% (active).
The figure for `NC(=O)c1cccc(N2Cc3ccccc3OC3=C2C(=O)c2c(O)ccc(O)c2C3=O)c1` is -46.3% (active); for `c1ccc2nc(Cn3c[n+](Cc4ccc5ccccc5n4)c4ccccc43)ccc2c1` it is -40.1% (active).
On to `C#CCN(Cc1ccc2nc(N)[nH]c(=O)c2c1)c1ccc(C(=O)NC(CCC(=O)O)C(=O)O)cc1` (centres undefined), for which the growth is 43.6% (inactive).
